From PubChem BioAssay (NCATS)
Values without a mark were called inactive. Inconclusive results are not listed. A call without a number means that no potency is given here. The source made the active and inactive calls. Unless noted, the call rests on the fitted dose curve; in most records, active means well fitted curve in the direction sought with a large enough effect; inconclusive means small, poorly fitted or top-dose-only effect, or another doubt; inactive means no such curve, though single readings can be large; an effect the other way counts as inactive or inconclusive.

What was measured:
[1] = Validation of Assay for Modulators of Lamin A Splicing (AID 1459; active means well fitted curve in the direction sought with a large enough effect in the signal ratio; the % refers to the signal ratio;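 further: cells exposed to compound for two days before reading; ratio rise marks activators and ratio drop marks inhibitors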)
Summary of the method: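 S3 HeLa cells stably expressing a lamin A-EGFP splicing minigene and DsRed2 were seeded at 600 cells/well in Opti-MEM with 2% FBS, pin-dosed, and incubated 48 hrs at 37 °C, 5% CO2. Laser-scanning cytometry (488 nm) gave GFP/RFP total intensity ratio.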

[2] = biological target: DNA repair nuclease/redox regulator APEX1 (Homo sapiens) (UniProt P27695); assay: qHTS Validation Assay for Inhibitors of the Human Apurinic/apyrimidinic Endonuclease 1 (APE1) (AID 1705; further: potency means the concentration at half of the fitted maximal effect)
Summary of the method: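 Human APE1 was preincubated with compound for 15 min at room temperature, then 50 nM (final) THF-abasic double-stranded DNA substrate bearing 5'-TAMRA and 3'-BHQ-2 was added. Incision-driven fluorescence rise (ex 525/em 598 nm) was read kinetically.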

[3] = Counterscreen for APE1 Inhibitors: Fluorescent Dye Displacement Validation Assay (AID 1707)
Summary of the method: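 ThO 250 nM + dsDNA 50 nM (THF abasic site, 5'-TAMRA), Tris-HCl pH7.5/50mM NaCl/2 mM MgCl2/0.01% Tween-20; compounds pin-transferred; ex 480/em 540 nm endpoint. Neutral = no compound; no-DNA ThO wells = negative control.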

[4] = biological target: Endonuclease 4 (Escherichia coli (strain K12)) (UniProt P0A6C1); assay: Counterscreen for APE1 Inhibitors: qHTS Validation Assay for Inhibitors of Endonuclease IV (AID 1708)
Summary of the method: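 E. coli EndoIV at 2 nM final, preincubated 15 min at room temperature with compound, then 50 nM TAMRA/BHQ-2 THF abasic-site duplex added. Buffer: 50 mM Tris-HCl pH 7.5, 50 mM NaCl, 2 mM MgCl2, 1 mM DTT, 0.01% Tween-20. Kinetic fluorescence increase, third minus first read.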

[5] = qHTS for differential inhibitors of proliferation of Plasmodium falciparum line GB4 (AID 1816); conditions: Potency: Plasmodium falciparum GB4 proliferation inhibition;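 further: parasite growth measured after 72 h incubation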; further: potency means the concentration at half of the fitted maximal effect
[6] = qHTS for differential inhibitors of proliferation of Plasmodium falciparum line 3D7 (AID 1876); further: potency means the concentration at half of the fitted maximal effect
[7] = qHTS for differential inhibitors of proliferation of Plasmodium falciparum line D10 (AID 1877);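 further: parasites grown with compound for 72 h before DNA staining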; further: potency means the concentration at half of the fitted maximal effect
[8] = qHTS for differential inhibitors of proliferation of Plasmodium falciparum line Dd2 (AID 1882); conditions: Potency: Plasmodium falciparum Dd2 proliferation inhibition; further: series mostly up to about 29 µM; nearly all actives have a fitted effect of over 65% in size
Summary of the method: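 Dd2-infected erythrocytes (0.3% parasitemia, 2.5% hematocrit final) incubated with compound 72 h at 37 C, 5% CO2; lysed with saponin/Triton buffer containing SYBR Green I, incubated overnight in the dark, then read by fluorescence (485/535 nm). Normalized to 0.29 uM artemisinin and DMSO.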

[9] = qHTS for differential inhibitors of proliferation of Plasmodium falciparum line HB3 (AID 1886); conditions: Potency: Plasmodium falciparum HB3 proliferation inhibition;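 further: parasites grown with compound for 72 h before SYBR Green readout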; further: potency means the concentration at half of the fitted maximal effect
[10] = biological target: ATP-dependent DNA helicase Q1 (Homo sapiens) (UniProt P46063); assay: qHTS Validation Assay for Inhibitors of RecQ-Like Dna Helicase 1 (RECQ1) (AID 2353)
Summary of the method: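 50 nM RECQ1T1 preincubated 15 min with compound in Tris pH 8.0 buffer with MgCl2, DTT, Tween-20 and 2.5 ug/ml poly(dI-dC); started with 200 nM TAMRA/BHQ-2 forked duplex and 2 mM ATP. Unwinding read as fluorescence (525/598 nm), two reads 2 h apart.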

[11] = Validation screen for small molecules that induce DNA re-replication in MCF 10A normal breast cells (AID 463097); further: nearly all actives have a fitted effect of over 60% in size
Summary of the method: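 Readout: Hoechst nuclear fluorescence intensity, 405 ex / 500-530 em, by scanning plate imager; re-replication scored as increase in nuclei with elevated DNA content. Cells exposed to compound 48 hr, 37 C, 5% CO2 beforehand.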

[12] = Quantitative high throughput screen for delayed death inhibitors of the malarial parasite plastid, 96 hour incubation (AID 488745); further: nearly all actives have a fitted effect of over 70% in size; further: potency means the concentration at half of the fitted maximal effect
Summary of the method: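 Infected erythrocytes were added to compound in Albumax-supplemented RPMI 1640 at 0.1% parasitemia and 2% hematocrit (final), incubated 96 h at 37 C under 5% CO2, then luciferase reagent was added and luminescence measured.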

[13] = Quantitative high throughput screen for delayed death inhibitors of the malarial parasite plastid, 48 hour incubation (AID 488752); further: nearly all actives have a fitted effect of over 65% in size; further: potency means the concentration at half of the fitted maximal effect
Summary of the method: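 Readout is firefly luciferase luminescence from a reporter integrated into the parasite genome, with lower signal taken as inhibited growth. Infected red cells (0.1% parasitemia, 2% hematocrit final) are cultured with compound for one 48 h cycle at 37 C.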

[14] = biological target: Transient receptor potential cation channel subfamily V member 1 (Homo sapiens) (UniProt Q8NER1); assay: HTS Assay for Compounds that Act as Enhancers of the Vanilloid Receptor 1 (AID 488979)
Summary of the method: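 TRPV1 cells loaded with Fluo-8 calcium dye; compound added and Ca2+ signal (ex 480/em 520 nm) followed 3 min, then capsaicin at EC20 added and read 2 more min to detect enhancement.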

[15] = biological target: Thyrotropin receptor (Homo sapiens) (UniProt P16473); assay: qHTS Assay for Antagonists of the Thyroid Stimulating Hormone Receptor (AID 488980); further: series mostly up to about 58 µM
Summary of the method: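 HEK293 cells transfected with human TSHR, suspended in HEPES-buffered HBSS with 70 uM RO 20-1724, were treated with compounds plus TSH at EC80 (4 nM final). cAMP was measured by competitive HTRF (cryptate anti-cAMP antibody, cAMP-d2 acceptor).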

[16] = biological target: Thyrotropin-releasing hormone receptor (Homo sapiens) (UniProt P34981); assay: qHTS for Small Molecule Agonists and Allosteric Enhancers of Human TRH Receptor: Validation Screen for Agonists (AID 493127;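 active means calcium activation more than 3 SD above the typical response in the agonist read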;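 further: intracellular calcium rise by fluo-8 fluorescence before TRH EC20 addition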); conditions: TRH receptor agonist cell assay; at 2 µM; hits give high values
Summary of the method: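 Cells 2000/well, 10% FCS, 18 h 33.5C/5% CO2 → fluo-8 Ca dye, RT 30 min–1.5 h → FDSS baseline 10 × 1 s → compound added → 230 cycles (1 s/cycle) agonist mode. TRH controls.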

[17] = biological target: Galactokinase (Homo sapiens) (UniProt P51570); assay: qHTS Validation Assay for Inhibitors of Human Galactokinase (GALK) (AID 493189)
Summary of the method: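 GALK (5 nM) with 35 uM ATP and 100 uM galactose in HEPES pH8.0, MgCl2, NaCl, DTT, BSA; 1 h at room temperature. Residual ATP read by Kinase-Glo Plus luminescence after 10 min.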

[18] = Validation screen for small molecules that induce DNA re-replication in SW480 colon adenocarcinoma cells (AID 504364)
Summary of the method: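 250 cells/well; compound pinned in; 48 hr, 37 C, 5% CO2; Hoechst added, 40 min; nuclear fluorescence imaged, 405 ex / 500-530 em; re-replication scored as increase in high-intensity nuclei.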

[19] = biological target: Voltage-gated inwardly rectifying potassium channel KCNH2 (Homo sapiens) (UniProt Q12809); assay: qHTS Assay for Small Molecule Inhibitors of the Human hERG Channel Activity (AID 588834);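 further: lower thallium flux fluorescence means stronger hERG block; nearly all actives have a fitted effect of over 50% in size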; further: potency means the concentration at half of the fitted maximal effect
Summary of the method: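 U2OS cells transduced with hERG via BacMam (MOI ~100), plated 2000/well, loaded with FluxOR thallium dye, compound ~10 min, then stimulation buffer; fluorescence decrease read kinetically; AC50 from Hill fits.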

Sequence of Transient receptor potential cation channel subfamily V member 1 (Homo sapiens) (Q8NER1 whole entry, looked up): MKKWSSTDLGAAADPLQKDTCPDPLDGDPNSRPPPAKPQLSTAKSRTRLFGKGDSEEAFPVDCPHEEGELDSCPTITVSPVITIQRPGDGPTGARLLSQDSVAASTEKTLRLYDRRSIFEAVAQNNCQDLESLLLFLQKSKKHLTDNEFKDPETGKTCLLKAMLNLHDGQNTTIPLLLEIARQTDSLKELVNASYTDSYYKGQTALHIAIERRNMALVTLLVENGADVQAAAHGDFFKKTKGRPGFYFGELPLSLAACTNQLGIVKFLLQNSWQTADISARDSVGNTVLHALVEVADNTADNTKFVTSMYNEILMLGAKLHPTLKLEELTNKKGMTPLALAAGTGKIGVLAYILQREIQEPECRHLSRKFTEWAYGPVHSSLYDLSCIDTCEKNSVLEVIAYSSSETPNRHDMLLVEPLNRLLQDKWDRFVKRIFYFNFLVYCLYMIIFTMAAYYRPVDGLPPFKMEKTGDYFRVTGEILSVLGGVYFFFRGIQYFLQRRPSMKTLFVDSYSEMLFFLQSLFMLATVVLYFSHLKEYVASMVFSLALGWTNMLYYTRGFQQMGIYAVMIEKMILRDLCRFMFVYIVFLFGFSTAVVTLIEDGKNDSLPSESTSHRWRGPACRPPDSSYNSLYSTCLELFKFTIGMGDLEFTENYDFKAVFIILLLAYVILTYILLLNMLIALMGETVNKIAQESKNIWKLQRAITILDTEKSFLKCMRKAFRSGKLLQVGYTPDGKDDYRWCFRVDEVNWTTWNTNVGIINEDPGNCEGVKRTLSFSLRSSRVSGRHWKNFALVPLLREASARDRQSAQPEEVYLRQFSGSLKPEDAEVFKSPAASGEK
Sequence of DNA repair nuclease/redox regulator APEX1 (Homo sapiens) (P27695 whole entry, looked up): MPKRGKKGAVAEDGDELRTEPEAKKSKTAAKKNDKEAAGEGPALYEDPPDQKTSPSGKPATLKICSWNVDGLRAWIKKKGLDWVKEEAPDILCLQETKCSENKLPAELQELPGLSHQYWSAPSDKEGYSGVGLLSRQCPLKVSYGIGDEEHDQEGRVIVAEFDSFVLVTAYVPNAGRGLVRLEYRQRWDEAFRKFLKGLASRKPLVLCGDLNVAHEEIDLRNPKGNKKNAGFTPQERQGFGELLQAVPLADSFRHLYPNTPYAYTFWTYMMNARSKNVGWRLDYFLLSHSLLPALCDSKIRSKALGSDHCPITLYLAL
Sequence of Thyrotropin receptor (Homo sapiens) (P16473 whole entry, looked up): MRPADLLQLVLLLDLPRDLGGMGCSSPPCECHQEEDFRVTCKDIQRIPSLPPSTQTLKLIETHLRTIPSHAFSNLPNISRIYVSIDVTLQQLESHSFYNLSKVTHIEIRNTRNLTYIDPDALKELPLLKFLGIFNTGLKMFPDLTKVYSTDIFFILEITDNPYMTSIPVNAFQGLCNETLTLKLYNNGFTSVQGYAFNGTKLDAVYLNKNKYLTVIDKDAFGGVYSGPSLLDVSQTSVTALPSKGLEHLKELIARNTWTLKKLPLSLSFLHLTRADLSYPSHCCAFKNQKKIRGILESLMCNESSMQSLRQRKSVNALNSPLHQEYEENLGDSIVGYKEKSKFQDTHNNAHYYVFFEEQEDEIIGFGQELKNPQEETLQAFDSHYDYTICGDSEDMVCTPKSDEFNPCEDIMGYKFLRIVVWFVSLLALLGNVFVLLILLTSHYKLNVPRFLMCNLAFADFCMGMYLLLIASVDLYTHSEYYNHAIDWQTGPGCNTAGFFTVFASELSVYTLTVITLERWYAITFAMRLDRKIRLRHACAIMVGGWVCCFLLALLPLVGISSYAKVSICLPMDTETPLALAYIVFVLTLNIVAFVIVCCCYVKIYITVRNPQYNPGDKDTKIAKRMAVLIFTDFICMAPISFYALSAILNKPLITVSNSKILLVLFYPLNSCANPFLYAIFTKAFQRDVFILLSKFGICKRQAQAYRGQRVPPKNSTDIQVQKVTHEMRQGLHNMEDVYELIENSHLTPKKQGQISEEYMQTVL
Sequence of Voltage-gated inwardly rectifying potassium channel KCNH2 (Homo sapiens) (Q12809 whole entry, looked up): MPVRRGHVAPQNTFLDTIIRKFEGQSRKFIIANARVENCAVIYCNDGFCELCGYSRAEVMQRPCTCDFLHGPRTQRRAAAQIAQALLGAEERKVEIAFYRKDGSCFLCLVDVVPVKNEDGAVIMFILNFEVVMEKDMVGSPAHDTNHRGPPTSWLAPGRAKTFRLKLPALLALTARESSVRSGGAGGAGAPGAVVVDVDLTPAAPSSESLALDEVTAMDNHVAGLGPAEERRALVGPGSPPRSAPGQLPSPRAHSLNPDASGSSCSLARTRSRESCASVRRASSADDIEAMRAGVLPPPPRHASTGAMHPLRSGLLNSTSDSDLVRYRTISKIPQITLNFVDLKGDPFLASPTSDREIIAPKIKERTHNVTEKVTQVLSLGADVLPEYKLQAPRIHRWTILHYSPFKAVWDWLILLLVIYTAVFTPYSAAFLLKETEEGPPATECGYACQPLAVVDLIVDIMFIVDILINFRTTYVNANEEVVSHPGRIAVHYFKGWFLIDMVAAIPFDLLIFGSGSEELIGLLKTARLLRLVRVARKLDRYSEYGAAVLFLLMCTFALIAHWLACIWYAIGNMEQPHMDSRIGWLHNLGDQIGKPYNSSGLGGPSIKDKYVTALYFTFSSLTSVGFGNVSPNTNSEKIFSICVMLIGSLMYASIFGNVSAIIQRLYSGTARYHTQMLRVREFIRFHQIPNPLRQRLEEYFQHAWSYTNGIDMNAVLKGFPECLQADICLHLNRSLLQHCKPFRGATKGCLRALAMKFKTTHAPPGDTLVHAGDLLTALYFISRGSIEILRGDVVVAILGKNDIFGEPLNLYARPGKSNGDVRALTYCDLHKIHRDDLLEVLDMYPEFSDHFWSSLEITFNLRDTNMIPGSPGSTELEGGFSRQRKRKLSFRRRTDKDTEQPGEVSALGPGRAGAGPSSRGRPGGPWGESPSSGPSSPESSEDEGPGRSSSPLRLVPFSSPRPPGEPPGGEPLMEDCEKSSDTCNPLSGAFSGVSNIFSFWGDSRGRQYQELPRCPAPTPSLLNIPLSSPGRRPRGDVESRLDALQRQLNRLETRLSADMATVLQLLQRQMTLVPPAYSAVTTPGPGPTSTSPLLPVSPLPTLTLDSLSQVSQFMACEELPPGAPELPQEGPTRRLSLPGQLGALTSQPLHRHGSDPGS
Sequence of ATP-dependent DNA helicase Q1 (Homo sapiens) (P46063 whole entry, looked up): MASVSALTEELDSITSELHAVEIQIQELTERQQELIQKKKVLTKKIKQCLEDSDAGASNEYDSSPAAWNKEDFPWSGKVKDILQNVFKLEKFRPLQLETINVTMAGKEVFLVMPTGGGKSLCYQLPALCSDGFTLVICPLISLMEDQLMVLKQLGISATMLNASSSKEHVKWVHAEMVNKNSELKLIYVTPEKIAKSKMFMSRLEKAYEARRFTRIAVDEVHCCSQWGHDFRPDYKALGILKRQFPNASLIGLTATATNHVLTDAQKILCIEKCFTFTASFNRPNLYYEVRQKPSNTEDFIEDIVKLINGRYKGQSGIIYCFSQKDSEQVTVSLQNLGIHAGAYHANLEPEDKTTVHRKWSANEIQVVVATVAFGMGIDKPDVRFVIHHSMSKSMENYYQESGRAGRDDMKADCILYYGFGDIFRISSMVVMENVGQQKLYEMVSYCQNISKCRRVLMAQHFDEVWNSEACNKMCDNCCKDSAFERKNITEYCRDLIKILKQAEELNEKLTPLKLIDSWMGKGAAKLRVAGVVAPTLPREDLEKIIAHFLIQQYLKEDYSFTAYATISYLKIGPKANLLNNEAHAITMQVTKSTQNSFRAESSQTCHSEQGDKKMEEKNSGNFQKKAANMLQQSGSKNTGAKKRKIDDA
Sequence of Thyrotropin-releasing hormone receptor (Homo sapiens) (P34981 whole entry, looked up): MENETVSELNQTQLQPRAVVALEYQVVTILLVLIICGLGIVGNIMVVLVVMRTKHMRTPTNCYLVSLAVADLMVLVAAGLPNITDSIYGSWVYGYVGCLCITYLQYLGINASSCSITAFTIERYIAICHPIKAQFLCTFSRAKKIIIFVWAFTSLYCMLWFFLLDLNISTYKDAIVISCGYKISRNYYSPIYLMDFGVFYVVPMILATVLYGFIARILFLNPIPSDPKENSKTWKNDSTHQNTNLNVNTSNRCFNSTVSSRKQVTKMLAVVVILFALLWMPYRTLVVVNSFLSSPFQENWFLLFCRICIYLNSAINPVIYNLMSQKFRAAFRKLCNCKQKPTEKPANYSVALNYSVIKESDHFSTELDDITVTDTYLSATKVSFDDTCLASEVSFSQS
Sequence of Galactokinase (Homo sapiens) (P51570 whole entry, looked up): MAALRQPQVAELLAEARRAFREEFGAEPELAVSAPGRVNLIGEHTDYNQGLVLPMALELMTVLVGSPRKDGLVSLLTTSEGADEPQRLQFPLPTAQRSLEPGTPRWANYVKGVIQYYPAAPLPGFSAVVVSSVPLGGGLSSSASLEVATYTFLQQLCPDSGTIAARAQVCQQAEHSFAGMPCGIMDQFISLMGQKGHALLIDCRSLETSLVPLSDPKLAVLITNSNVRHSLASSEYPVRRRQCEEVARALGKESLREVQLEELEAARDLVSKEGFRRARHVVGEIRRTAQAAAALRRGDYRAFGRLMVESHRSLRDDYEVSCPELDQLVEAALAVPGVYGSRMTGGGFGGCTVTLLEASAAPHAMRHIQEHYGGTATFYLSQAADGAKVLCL

Compound	outcome [1]	Potency [2]	Potency [3]	outcome [4]	Potency [5]	Potency [6]	Potency [7]	Potency [8]	Potency [9]	Potency [10]	outcome [11]	Potency [12]	Potency [13]	outcome [14]	outcome [15]	activation [16] [%]	outcome [17]	outcome [18]	Potency [19]
CCCCCCCCCCCCCCC/C=C/[C@@H](O)[C@H](NC(=O)CCCCCCCCCCCCC)OC (tested in a mixture with another compound)	inactive	inactive	inactive	inactive	inactive	inactive	inactive	inactive	inactive	inactive	inactive	inactive	inactive	inactive	inactive	1.19	inactive	inactive	inactive
NC(=NCCC[C@H](N)C(=O)O)NO	inactive	inactive	inactive	inactive	inactive	inactive	inactive	inactive	inactive	inactive	inactive	inactive	inactive	inactive	inactive	0.812	inactive	inactive	inactive
N[C@H](Cc1ccc(O)c(O)c1)C(=O)O	inactive	10 µM (active)	inactive	inactive	inactive	inactive	inactive	inactive	inactive	inactive	inactive	inactive	inactive	inactive	inactive	0.688	inactive	inactive	inactive
CC(=O)[C@@]1(O)CC[C@H]2C3CCC4=CC(=O)CC[C@]4(C)C3CC[C@@]21C (stereo partly specified)	inactive	inactive	inactive				inactive	inactive		inactive	inactive	inactive	inactive	inactive	inactive	1.5	inactive	inactive	inactive
CC(C)CN(C)c1nc(N)c(C(=O)N=C(N)N)nc1Cl	inactive	inactive	inactive		11.2 µM (active)	3.98 µM (active)	7.08 µM (active)		8.91 µM (active)	inactive		8.28 µM (active)	10.4 µM (active)		inactive	0.812	inactive		2 µM (active)
